Two molecules from PubChem BioAssay (NCATS) can be followed below.

The structures appear in SMILES notation. Values without a mark were called inactive. Inconclusive results are not listed. Calls of active or inactive are those of the source. Unless noted, the call rests on the fitted dose curve; in most records, active means well fitted curve in the direction sought with a large enough effect; inconclusive means small, poorly fitted or top-dose-only effect, or another doubt; inactive means no such curve, though single readings can be large; an effect the other way counts as inactive or inconclusive.

Assay [1] addresses Cytochrome P450 1A2 (Homo sapiens) (UniProt P05177). Briefly: p450-cyp1a2 (AID 410; calls by dose curve; further: potency means the concentration at half of the fitted maximal effect). A digest of the protocol:
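Luminescent demethylation readout: Luciferin-ME (100uM, equal to Km) turned over by 20nM CYP1A2 for 60 min at room temperature after NADPH regeneration addition, following 10 min compound preincubation. Normalization used 57 uM furafylline as full inhibition.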

The nature of assay [2]: NFAT Signaling Pathway (AID 444; active means well fitted curve in either direction with a large enough effect, not every such curve was filed as active;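 further: carbachol stimulus at about its EC50 of 1 µM final; on the % scale 0 is the no-effect control and ±100 the full control effect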). As to conditions: Jurkat NFAT-bla M1, carbachol, beta-lactamase ratio, 5 h; at 17.2 µM (top of the series) unless noted. The method, boiled down: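 Jurkat cells with NFAT-driven β-lactamase reporter and co-expressed M1 receptor, stimulated with carbachol (final 1 uM, ~EC50), compound titration, 5 h at 37 °C. CCF4 loaded 1 h at RT; 460/530 nm ratio gave %activity and AC50.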

Assay [3] in a line: Stat Signaling Pathway (AID 446; active means well fitted curve in either direction with a large enough effect, not every such curve was filed as active;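 further: ME-180 cervical cancer cells given 40 pM IL-6 alongside compound; SIE-controlled beta-lactamase reporter measured as 460/530 nm FRET emission ratio; on the % scale 0 is the no-effect control and ±100 the full control effect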). As to conditions: ME-180 (cervical carcinoma) SIE beta-lactamase reporter, IL-6 stimulated, 5 h; at 17.2 µM (top of the series) unless noted. The method, boiled down:
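Compound effects on IL-6-induced STAT reporter activity were measured in ME-180 cells. After overnight culture, cells were co-treated with 40 pM IL-6 for 5 hrs before beta-lactamase substrate loading at room temperature.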

For assay [4], the target named is Glucocorticoid receptor (Homo sapiens) (UniProt P04150). Nature of the assay: GR-GFP Redistribution (AID 450;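 active means compounds whose dose series gives a full or clear partial fitted curve of increased nuclear translocation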; further: potency means the concentration at half of the fitted maximal effect).
Glucocorticoid receptor (Homo sapiens), sequence (P04150 whole entry, looked up): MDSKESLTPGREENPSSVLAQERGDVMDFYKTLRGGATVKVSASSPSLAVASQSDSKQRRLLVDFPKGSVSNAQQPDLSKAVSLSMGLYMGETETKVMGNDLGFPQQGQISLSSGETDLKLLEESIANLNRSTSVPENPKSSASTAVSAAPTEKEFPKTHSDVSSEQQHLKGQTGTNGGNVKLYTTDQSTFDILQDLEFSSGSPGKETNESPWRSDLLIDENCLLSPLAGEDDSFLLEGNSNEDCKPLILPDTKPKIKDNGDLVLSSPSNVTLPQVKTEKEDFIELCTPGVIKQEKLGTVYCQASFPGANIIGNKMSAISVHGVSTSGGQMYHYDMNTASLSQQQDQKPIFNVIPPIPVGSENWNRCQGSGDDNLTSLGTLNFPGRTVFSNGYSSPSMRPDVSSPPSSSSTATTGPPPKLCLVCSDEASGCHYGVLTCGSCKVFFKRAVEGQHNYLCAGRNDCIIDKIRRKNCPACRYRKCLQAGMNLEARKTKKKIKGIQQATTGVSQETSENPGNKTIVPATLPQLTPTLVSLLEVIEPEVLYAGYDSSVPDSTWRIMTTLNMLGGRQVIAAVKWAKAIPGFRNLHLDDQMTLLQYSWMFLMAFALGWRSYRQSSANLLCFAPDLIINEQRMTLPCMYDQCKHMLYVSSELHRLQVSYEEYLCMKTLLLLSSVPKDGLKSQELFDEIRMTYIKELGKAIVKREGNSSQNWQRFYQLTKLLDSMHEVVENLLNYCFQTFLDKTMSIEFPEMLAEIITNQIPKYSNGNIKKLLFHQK
The target is the same in assay [5]. Nature of the assay: GR-EFC Redistribution (AID 451; calls by dose curve; further: potency means the concentration at half of the fitted maximal effect). As to conditions: CHO-K1 GR-EFC translocation, beta-gal luminescence, 2 h. The method, boiled down:
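CHO-K1 cells expressing nuclear EA and GR-ED fragments of b-gal; compounds titrated up to 46 uM final, 2 h at 37 C. GR nuclear translocation read as complemented b-gal luminescence after 1 h RT detection.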

Assay [6] has as its target 3',5'-cyclic-AMP phosphodiesterase 4B (Homo sapiens) (UniProt Q07343). Briefly: qHTS Assay for Inhibitors of PDE-IV (AID 607; active means well fitted activation curve with a large enough effect in the main read-out, with a control signal flat, not every such curve was filed as active; further: % of control where 0% means no effect). A digest of the protocol:
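ACTOne HEK293 cells carry a modified cAMP-gated CNG channel and express endogenous PDE4; plated 1000 cells/well, compounds up to 22.9 uM final. Membrane-potential dye fluorescence (ex 535/em 590) was read; parental cells received 10 uM forskolin + 100 uM RO 20-1724.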
For orientation: qHTS replaces the single test concentration by a dilution series.

Assay [7] concerns the target Guanine nucleotide-binding protein G(i) subunit alpha-1 (Homo sapiens) (UniProt P63096). Briefly: qHTS Assay for Inhibitors of RGS12 GoLoco Motif Activity (Green Fluorophore) (AID 879).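 Further: 0% = labeled peptide with Gαi1 and full inhibition = labeled peptide alone without protein; negative values mean loss of peptide binding seen as reduced polarization.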 The method, boiled down: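 A drop in FITC polarization marked displacement of the FITC-tagged RGS12 GoLoco peptide (10 nM) from Gαi1 (50 nM). Compounds were incubated 10 min at room temperature in Tris pH 7.5 buffer containing 150 mM NaCl, 0.1 mM GDP and 0.05% NP40; unlabeled peptide titration served as control.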

Assay [8] has as its target Cytochrome P450 3A4 (Homo sapiens) (UniProt P08684). Nature of the assay: qHTS Assay for Activators of Cytochrome P450 3A4 (AID 885). Further: nearly all actives have a fitted effect of over 65% in size. A digest of the protocol:
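CYP3A4 activity: Luciferin-PPXE O-dealkylation, 25uM substrate, 200mM KPO4, RT throughout. Read-out is luciferase luminescence; higher values reflect activation.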

Assay [9] addresses Pyruvate kinase PKM (Homo sapiens) (UniProt P14618). Briefly: qHTS Assay for Activators of Human Muscle Pyruvate Kinase (AID 954; active means well fitted curve in the direction sought with a large enough effect, not every such curve was filed as active;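 further: 0% = uninhibited enzyme and -100% = no enzyme or full thiadiazolimine inhibition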). A digest of the protocol:
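A coupled luminescent readout tracked ATP made from ADP by purified PKM2. Final conditions included 0.1 nM enzyme, PEP and ADP at 0.5 and 0.1 mM, pH 7.2 imidazole buffer with BSA, and a one-hour room-temperature reaction.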

Assay [10] concerns the target Pyruvate kinase (Leishmania mexicana) (UniProt Q27686). Briefly: qHTS Validation Assay for Activators of Leishmania Mexicana Pyruvate Kinase (AID 959). A digest of the protocol:
(§1)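 Mutant LmPYK (E451W), 0.2 nM, plus 0.5 mM PEP and 0.1 mM ADP in 50 mM imidazole pH 7.2 containing 0.01% Tween 20 and 0.05% BSA. Incubated 1 h at room temperature; luminescence via PKLight, normalized to DMSO.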

Assay [11] addresses Alpha-galactosidase A (Homo sapiens) (UniProt P06280). Nature of the assay: Counterscreen for Glucocerebrosidase Inhibitors: qHTS Assay for Human alpha-Galactosidase at pH 4.5 (AID 992). Further: 0% is about no effect. A digest of the protocol: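 Citrate buffer pH 4.5, Tween-20 0.005%. Enzyme 2 nM, substrate 80 uM, 20 min RT. Stop pH 10. Fluorescence Ex 365/Em 440. AC50 by Hill fit.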
Assay [12] addresses alpha-glucosidase (Oryza sativa, rice) (UniProt Q653V4). Nature of the assay: Counterscreen for Glucocerebrosidase Inhibitors: qHTS Assay for Rice alpha-Glucosidase at pH 5.0 (AID 997).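 Further: 0% = full activity with enzyme and -100% = basal without enzyme.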 The method, boiled down:
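Endpoint fluorogenic assay at pH 5.0: compounds (0.7 nM to 77 uM) titrated against 4 nM rice enzyme and 400 uM 4-MU-alpha-glucoside for 20 min at room temperature; NaOH/glycine stop, read ex 365/em 440 nm, Hill-fitted AC50.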
In general terms: Counterscreens check selectivity or assay interference.

The nature of assay [13]: qHTS Assay for Identification of Small Molecule Agonists for Thrombopoietin (TPO) Signaling Pathway (AID 917). Further: on the % scale 0 is the no-effect control and ±100 the full control effect. The method, boiled down:
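Luciferase reporter (Glycoprotein IIb promoter) in IL-3-deprived Ba/F3 cells carrying human TPO receptor; compounds co-added with 26 pM TPO, incubated 24 h, 37 C. Steadylite luminescence measured after 10 min.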

Assay [14] deals with Pyruvate kinase (Leishmania mexicana) (UniProt Q27686). Briefly: qHTS Validation Assay for Inhibitors of Leishmania Mexicana Pyruvate Kinase (AID 945).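 Further: 0% = DMSO only neutral control wells.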 The method, boiled down: as §1
Pyruvate kinase (Leishmania mexicana), sequence (Q27686 2-499 E452W): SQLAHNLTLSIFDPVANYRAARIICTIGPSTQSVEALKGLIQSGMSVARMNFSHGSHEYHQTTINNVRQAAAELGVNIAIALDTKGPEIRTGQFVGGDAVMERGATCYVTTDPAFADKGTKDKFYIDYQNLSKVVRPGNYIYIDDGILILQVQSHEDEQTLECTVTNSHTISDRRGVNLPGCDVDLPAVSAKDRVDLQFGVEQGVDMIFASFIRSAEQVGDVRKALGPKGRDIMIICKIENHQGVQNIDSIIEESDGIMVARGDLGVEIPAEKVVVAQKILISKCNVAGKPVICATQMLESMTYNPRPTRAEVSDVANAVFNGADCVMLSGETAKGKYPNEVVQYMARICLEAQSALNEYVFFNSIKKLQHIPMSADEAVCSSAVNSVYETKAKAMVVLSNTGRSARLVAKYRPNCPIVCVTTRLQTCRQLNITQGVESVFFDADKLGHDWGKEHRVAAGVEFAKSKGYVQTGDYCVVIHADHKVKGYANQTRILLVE

Guanine nucleotide-binding protein G(i) subunit alpha-1 (Homo sapiens), sequence (P63096 whole entry, looked up): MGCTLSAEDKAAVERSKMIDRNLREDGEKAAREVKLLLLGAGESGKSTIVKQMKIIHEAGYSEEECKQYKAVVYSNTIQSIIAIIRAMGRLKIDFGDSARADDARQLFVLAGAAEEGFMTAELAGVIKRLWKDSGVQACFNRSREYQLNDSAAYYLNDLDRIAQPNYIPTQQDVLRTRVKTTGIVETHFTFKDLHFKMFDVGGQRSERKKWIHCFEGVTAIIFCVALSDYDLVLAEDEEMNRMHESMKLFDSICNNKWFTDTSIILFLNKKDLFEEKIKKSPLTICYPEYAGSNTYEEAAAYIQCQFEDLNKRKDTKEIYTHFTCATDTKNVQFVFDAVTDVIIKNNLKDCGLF
Pyruvate kinase PKM (Homo sapiens), sequence (P14618 whole entry, looked up): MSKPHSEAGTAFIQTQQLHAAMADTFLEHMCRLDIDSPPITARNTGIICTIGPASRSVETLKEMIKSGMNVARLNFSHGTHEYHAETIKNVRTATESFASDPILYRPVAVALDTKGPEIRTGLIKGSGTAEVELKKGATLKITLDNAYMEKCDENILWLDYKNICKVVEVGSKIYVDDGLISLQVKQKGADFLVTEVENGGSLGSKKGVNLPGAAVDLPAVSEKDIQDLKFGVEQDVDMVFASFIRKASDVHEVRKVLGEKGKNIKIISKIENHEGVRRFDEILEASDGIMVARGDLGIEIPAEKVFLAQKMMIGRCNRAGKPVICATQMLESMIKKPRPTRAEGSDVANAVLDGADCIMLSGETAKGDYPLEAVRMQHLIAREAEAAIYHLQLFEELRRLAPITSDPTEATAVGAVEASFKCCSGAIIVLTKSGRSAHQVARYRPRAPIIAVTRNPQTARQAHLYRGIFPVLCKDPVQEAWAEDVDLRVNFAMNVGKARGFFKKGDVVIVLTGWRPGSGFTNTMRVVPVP
Cytochrome P450 1A2 (Homo sapiens), sequence (P05177 whole entry, looked up): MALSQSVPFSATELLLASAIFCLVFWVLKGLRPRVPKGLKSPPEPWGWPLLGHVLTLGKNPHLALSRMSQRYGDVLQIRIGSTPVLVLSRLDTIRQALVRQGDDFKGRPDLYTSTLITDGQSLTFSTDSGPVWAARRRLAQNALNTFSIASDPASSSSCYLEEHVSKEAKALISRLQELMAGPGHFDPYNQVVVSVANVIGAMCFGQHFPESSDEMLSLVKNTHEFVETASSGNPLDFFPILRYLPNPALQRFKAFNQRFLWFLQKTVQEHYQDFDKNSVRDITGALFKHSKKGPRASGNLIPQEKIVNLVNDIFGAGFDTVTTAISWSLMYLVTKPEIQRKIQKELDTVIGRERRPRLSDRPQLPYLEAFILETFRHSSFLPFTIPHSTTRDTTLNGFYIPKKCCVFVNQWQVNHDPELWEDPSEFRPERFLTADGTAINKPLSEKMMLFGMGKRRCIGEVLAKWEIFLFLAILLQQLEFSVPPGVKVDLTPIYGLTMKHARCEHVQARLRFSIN
3',5'-cyclic-AMP phosphodiesterase 4B (Homo sapiens), sequence (Q07343 whole entry, looked up): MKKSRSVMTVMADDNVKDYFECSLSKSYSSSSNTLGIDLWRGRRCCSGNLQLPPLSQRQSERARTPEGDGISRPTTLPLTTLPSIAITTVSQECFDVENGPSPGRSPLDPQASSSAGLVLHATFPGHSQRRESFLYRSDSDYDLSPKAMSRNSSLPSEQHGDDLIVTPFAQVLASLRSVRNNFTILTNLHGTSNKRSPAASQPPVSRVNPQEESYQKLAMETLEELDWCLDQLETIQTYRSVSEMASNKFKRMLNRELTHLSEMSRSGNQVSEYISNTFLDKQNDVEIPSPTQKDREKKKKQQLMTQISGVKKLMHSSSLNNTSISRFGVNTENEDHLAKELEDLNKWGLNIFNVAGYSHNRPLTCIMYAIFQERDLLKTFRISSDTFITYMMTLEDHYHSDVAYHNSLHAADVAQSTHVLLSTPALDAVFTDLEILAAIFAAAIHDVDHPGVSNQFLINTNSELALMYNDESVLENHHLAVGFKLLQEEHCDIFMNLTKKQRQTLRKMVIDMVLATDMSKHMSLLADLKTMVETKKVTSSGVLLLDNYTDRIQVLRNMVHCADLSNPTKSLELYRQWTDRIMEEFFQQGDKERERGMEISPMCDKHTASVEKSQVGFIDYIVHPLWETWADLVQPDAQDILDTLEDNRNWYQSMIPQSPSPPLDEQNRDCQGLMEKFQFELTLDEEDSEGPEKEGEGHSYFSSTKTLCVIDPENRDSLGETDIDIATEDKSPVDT
Alpha-galactosidase A (Homo sapiens), sequence (P06280 whole entry, looked up): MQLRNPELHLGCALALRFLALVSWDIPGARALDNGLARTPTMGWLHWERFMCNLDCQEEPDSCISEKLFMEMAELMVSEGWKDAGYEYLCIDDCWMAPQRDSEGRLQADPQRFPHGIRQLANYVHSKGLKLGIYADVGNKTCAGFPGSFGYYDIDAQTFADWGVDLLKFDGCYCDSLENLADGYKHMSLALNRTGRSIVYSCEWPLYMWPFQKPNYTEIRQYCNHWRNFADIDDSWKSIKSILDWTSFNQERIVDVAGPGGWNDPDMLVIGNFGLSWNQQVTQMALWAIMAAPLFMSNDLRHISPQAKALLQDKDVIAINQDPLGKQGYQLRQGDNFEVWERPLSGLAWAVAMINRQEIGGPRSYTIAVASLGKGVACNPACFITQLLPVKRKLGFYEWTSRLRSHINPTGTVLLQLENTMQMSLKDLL
Cytochrome P450 3A4 (Homo sapiens), sequence (P08684 whole entry, looked up): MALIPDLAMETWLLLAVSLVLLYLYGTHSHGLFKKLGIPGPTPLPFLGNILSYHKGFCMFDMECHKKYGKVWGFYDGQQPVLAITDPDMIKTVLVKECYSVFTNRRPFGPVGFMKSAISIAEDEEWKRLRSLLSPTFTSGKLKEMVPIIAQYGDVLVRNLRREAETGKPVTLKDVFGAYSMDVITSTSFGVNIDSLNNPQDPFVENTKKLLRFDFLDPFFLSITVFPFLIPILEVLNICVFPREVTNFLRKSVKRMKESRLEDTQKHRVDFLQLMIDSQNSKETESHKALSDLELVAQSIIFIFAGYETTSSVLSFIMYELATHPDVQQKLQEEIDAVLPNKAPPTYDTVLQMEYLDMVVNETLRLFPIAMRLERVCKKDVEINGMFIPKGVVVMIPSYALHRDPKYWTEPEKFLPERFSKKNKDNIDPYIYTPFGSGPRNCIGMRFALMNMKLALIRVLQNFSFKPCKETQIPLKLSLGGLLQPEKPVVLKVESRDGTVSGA

`O=C(/C=C\c1ccc(O)c(O)c1)OCCc1ccccc1`: the Potency in assay [1] was 1 µM (active); in assay [4], more than 46 µM; in assay [5], more than 46 µM. Further, the activity change, negative = inhibition in assay [2] was -12.2% [at 38 µM]. The activity, negative = inhibition in assay [3] is -10.7% [at 38 µM]. Moreover, the Potency entry in [6], in assay [8] and in [10] was “inactive” each time. Also, the molecule was classed as inactive in [7], in [9], in [11] and in assay [12].

As to `Cc1cc(C)c(/C=C2/C(=O)Nc3ccccc32)[nH]1`, the Potency in assay [1] is 0.794 µM (active). Besides, in assay [3], the activity, negative = inhibition was -25.4% [at 38 µM]. Moreover, the Potency entry in assay [6], in [13] and in assay [14] was “inactive” each time. For the same molecule, the molecule was called inactive in [7], in assay [9], in assay [11] and in [12].
